Screen size: about 1,200 compounds; about 30 (2%) were called active. Another 23% or so got no clear call; they are omitted. Calls come from the whole dose curve; as a rule, active = well fitted inhibition curve with a large enough effect; inconclusive = small, poorly fitted or top-dose-only effect; inactive = flat fitted curve, though single readings scatter. What follows is part of a selection rich in actives, with near analogues and random picks from the rest.
% is set by controls: 0 for no effect and ±100 for the full control effect; potency is the fitted concentration of half-maximal effect.

Chain of Single-stranded DNA cytosine deaminase (Homo sapiens) (Q9GZX7 whole entry, looked up): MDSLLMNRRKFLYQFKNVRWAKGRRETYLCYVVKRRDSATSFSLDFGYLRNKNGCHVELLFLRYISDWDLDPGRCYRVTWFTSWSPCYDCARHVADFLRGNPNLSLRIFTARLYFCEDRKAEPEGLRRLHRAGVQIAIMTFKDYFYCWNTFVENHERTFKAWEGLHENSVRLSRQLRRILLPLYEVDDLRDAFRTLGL

The assay addresses Single-stranded DNA cytosine deaminase (Homo sapiens) (UniProt Q9GZX7). Nature of the assay: Confirmatory qHTS assay for inhibitors of Activation Induced Cytidine Deaminase (AID): AID signals. Conditions: recombinant AID, FRET deamination/UDG coupled fluorescence, 4 h; series mostly up to 115 µM; activity, negative = inhibition: at the top concentration. A digest of the protocol:
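Read 1 (AID) was measured at 540 ex/590 em after a 30 min NaOH step. The reaction was AID (1 uM, 4/3x stock) with UDG, compound at final 7.32 nM - 114 uM for 10 min, then DJC20/DJC23 substrate for 4 hr at room temperature. A UDG read at 560/665 serves as counterscreen.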
(In general: Quantitative high-throughput screening tests each substance at several concentrations.)
For the compound `CCOC(=O)C1=C(CN(CC)Cc2ccccc2)NC(=O)NC1c1ccc(OC(C)C)cc1` (stereo unspecified), the “activity, negative = inhibition” value was -13.7% (inactive). On to `CCC(=O)Oc1c(Sc2ccc(Cl)cc2)c(C)nn1-c1ccccc1`, for which the “activity, negative = inhibition” value was 5.67% (inactive).

For the compound `CCn1nc(C)c2c(-c3ccccc3)cc(=O)n(C(C)C(=O)NCc3ccccc3OC)c21` (stereo unspecified), the “activity, negative = inhibition” value was -20.2% (inactive). As for `CCc1ccc(-n2c(SCc3nc(-c4cc(OC)ccc4OC)no3)nnc2-c2ccccc2)cc1`, the “activity, negative = inhibition” value was -19% (inactive). Take `CCN(C(=O)CSc1nc(-c2ccccc2)no1)c1cccc(C)c1`: the “activity, negative = inhibition” value was -1.82% (inactive). In the case of `Cc1ccc(C)c(N2CCN(C(=O)c3cccn3-c3nnc(N4CCCCC4)s3)CC2)c1`, the “activity, negative = inhibition” value is -19.7% (inactive).

`COc1ccc(CCNC(=O)c2c[nH]n3c(=O)c(Cc4ccccc4Cl)c(C)nc23)cc1OC`: the “activity, negative = inhibition” value is -6.89% (inactive). As to `CCN(CC)C(=O)CSc1nc(-c2ccccc2F)nc2c1Cc1c(CO)cnc(C)c1O2`, the “activity, negative = inhibition” value is -20.7% (inactive). Same read-out and setting: with `CCCOc1ccc(-c2nn(-c3ccccc3)cc2C2NC(=O)NC(C)=C2C(=O)OC(C)C)cc1` (stereo unspecified) the figure was -11.1% (inactive); with `CCCN(CCC)CCCNC(=O)c1cc2c(-c3ccc(Cl)cc3)nn(C)c2s1`, -20.4% (inactive); with `N#C/C(=C\c1ccc(-c2ccccc2C(=O)O)o1)c1nc2ccccc2[nH]1`, 33.8% (inactive). Still for that read-out and setting: with `Cc1ccc(N(CC(=O)N2CCN(c3cc(C)ccc3C)CC2)S(=O)(=O)c2c(C)nn(C)c2C)cc1` the figure was -24.2% (inactive).

As for `Cc1ccc(Cn2cc(S(=O)(=O)c3ccc(C)cc3)c(=O)c3cc(F)c(N4CCCC4)cc32)cc1`, the “activity, negative = inhibition” value is -1.5% (inactive). Regarding `CCn1cc(C(=O)NCCCOC(C)C)c(=O)c2cc(S(=O)(=O)N(C)C3CCCCC3)ccc21`, the “activity, negative = inhibition” value is -14.5% (inactive).

Consider `Cc1ccc(C(=O)Nc2ccc(S(=O)(=O)O)c3cc(S(=O)(=O)O)cc(S(=O)(=O)O)c23)cc1NC(=O)c1cccc(NC(=O)Nc2cccc(C(=O)Nc3cc(C(=O)Nc4ccc(S(=O)(=O)O)c5cc(S(=O)(=O)O)cc(S(=O)(=O)O)c45)ccc3C)c2)c1`, for which the Potency was 1.12 µM (active). In the case of `CCOc1ccc(-c2noc(CSc3nnc(Cc4ccccc4)n3-c3ccc(F)cc3)n2)cc1`, the “activity, negative = inhibition” value was -19.5% (inactive). On to `CCOC(=O)c1ccc(N2C(=O)c3[nH]nc(-c4ccccc4)c3C2c2ccc(CC)cc2)cc1` (stereo unspecified), for which the “activity, negative = inhibition” value is -2.39% (inactive). The same measure, in the same setting: with `N#C/C(=C\c1ccc(-c2cc(Cl)ccc2Cl)o1)C(=O)Nc1cccc2ncccc12` the figure was -28.6% (inactive); with `CCCCCn1c(CCCNC(=O)c2cccc(C)c2)nc2ccccc21`, -19.1% (inactive); with `Cc1ccc(C)c(N2CCN(C(=O)Cn3nc(Cc4cccnc4)c4ccccc4c3=O)CC2)c1`, -7.71% (inactive).

For the compound `CCc1ccc(OCC(=O)N(Cc2ccc(C(C)C)cc2)C2CCS(=O)(=O)C2)cc1` (stereo unspecified), the “activity, negative = inhibition” value is -7.21% (inactive).

`Cc1ccc(C)c(N2CCN(C(=O)c3ccc(CS(=O)(=O)c4ccc(Br)cc4)o3)CC2)c1`: the “activity, negative = inhibition” value was -8.36% (inactive).

In the case of `CC(=O)[C@]1(O)Cc2c(O)c3c(c(O)c2[C@@H](O[C@H]2C[C@H](N)[C@H](O)[C@H](C)O2)C1)C(=O)c1ccccc1C3=O`, the Potency is 5.62 µM (active). For the compound `Cc1cc(-c2ccc(C)c(S(=O)(=O)N3CCCC(C)C3)c2)on1` (stereo unspecified), the “activity, negative = inhibition” value is -12.9% (inactive).

On to `Cc1cccc(NC(=O)CCn2nc(-c3ccccc3)c3ccccc3c2=O)c1`, for which the “activity, negative = inhibition” value is -19.9% (inactive). In the case of `Cc1cccc(-n2cnc3cc(C(=O)NCc4ccccc4Cl)ccc32)c1`, the “activity, negative = inhibition” value was -7.99% (inactive). For `Cc1cccc(Cn2c(=O)n3nc(-c4ccccc4)nc3c3ccccc32)c1`, the “activity, negative = inhibition” value was -4.38% (inactive).

With `Cc1ccccc1OCc1nnc(SCc2cc(=O)c3ccc(C)c(C)c3[nH]2)n1C`, the “activity, negative = inhibition” value is -24.7% (inactive). Consider `CC(C)c1ccc(NC(=O)c2ccc3c(O)c(S(=O)(=O)c4ccccc4)c(=O)[nH]c3c2)cc1`, for which the Potency was 31.6 µM (active). Consider `CCc1cccc(-n2c(C)nc3c(cnn3-c3ccc(C)c(C)c3)c2=O)c1`, for which the “activity, negative = inhibition” value is -7.64% (inactive). With `Cc1nn2c(=O)cc(COC(=O)c3ccc(NC(=O)C4CCCCC4)cc3)nc2s1`, the “activity, negative = inhibition” value was -2.33% (inactive). Still for that read-out and setting: with `Cc1ccc2nc(Cl)c3cc(C(=O)N4CCCC(C)C4)sc3c2c1` (stereo unspecified) the figure was -2.34% (inactive); with `CCOC(=O)c1c(C)n(-c2ccccc2)c2ccc(OC(=O)c3ccccc3NC(=O)C(C)(C)C)cc12`, 11.3% (inactive); with `O=C(NCCc1ccccc1)c1nc(-c2ccc(Cl)cc2)n2c1CCCCC2`, -11.3% (inactive). Regarding `O=C1C(SCCO)=C(SCCO)C(=O)c2ccccc21`, the Potency was 14.1 µM (active). For `COc1ccccc1N1CCN(C(=O)c2cc3ccc4ccc(C)[nH]c4c3n2)CC1`, the “activity, negative = inhibition” value is 3.08% (inactive).

In the case of `O=C(CSc1nc2ccccc2nc1Cc1ccccc1)Nc1ccccc1C(F)(F)F`, the “activity, negative = inhibition” value is 1.65% (inactive). For `CCOC(=O)c1ccc(NC(=O)CC2Nc3cccc4cccc(c34)NC2=O)cc1` (stereo unspecified), the “activity, negative = inhibition” value was -7.25% (inactive). On the same count and under the same terms, with `Cc1ccc(C)c(Cn2c(=O)n(CC3CCC(C(=O)N4CCOCC4)CC3)c(=O)c3sccc32)c1` (stereo unspecified) the figure was -4.69% (inactive); with `CC1CCCN(C(=O)c2ccc(CSc3nc4ccncc4n3Cc3ccccc3)cc2)C1` (stereo unspecified), -7.61% (inactive). For the compound `CCN(C(=O)Cn1c(SCC(=O)Nc2ccc(OC)cc2)nc2ccccc21)c1cccc(C)c1`, the “activity, negative = inhibition” value is -22% (inactive).

On to `COc1ccc(C(=O)Nc2nc3n(n2)C(c2ccc(Cl)cc2)C=C(c2ccccc2)N3)cc1OC` (stereo unspecified), for which the “activity, negative = inhibition” value is -25.4% (inactive). On the same count and under the same terms, with `Cc1ccc(C(=O)c2cn(Cc3cc(C)ccc3C)c3nc(C)ccc3c2=O)cc1` the figure was -26.6% (inactive). Take `Cc1cc2c(C(C)C)c(O)c(O)c(C=O)c2c(O)c1-c1c(C)cc2c(C(C)C)c(O)c(O)c(C=O)c2c1O`: the Potency was 31.6 µM (active). In the case of `COc1ccc(OC)c(Nc2sc(C(=O)c3ccccc3)c(N)c2S(=O)(=O)c2ccccc2)c1`, the “activity, negative = inhibition” value is -2.04% (inactive). In the case of `CC1(C)CCC2=C(O1)c1ccccc1C(=O)C2=O`, the Potency was 7.08 µM (active).
